{"source": "PubChem BioAssay AID624415", "about": "(National Center for Advancing Translational Sciences (NCATS), 2012)", "note": "Screen size: about 390,000 compounds; about 60 (0.02%) were called active. Only a selection was taken, and actives are over-represented in it overall. A number with no mark means an inactive call. No stated cut-off is given here; in the data, active means activity change below about -50%; inconclusive means between about -30% and that limit; inactive means weaker than that. On the % scale 0 is the no-effect control and ±100 the full control effect.", "data": [{"target": "Mucolipin-1 (Homo sapiens) (UniProt Q9GZU1)", "sequence (Q9GZU1 whole entry, looked up)": "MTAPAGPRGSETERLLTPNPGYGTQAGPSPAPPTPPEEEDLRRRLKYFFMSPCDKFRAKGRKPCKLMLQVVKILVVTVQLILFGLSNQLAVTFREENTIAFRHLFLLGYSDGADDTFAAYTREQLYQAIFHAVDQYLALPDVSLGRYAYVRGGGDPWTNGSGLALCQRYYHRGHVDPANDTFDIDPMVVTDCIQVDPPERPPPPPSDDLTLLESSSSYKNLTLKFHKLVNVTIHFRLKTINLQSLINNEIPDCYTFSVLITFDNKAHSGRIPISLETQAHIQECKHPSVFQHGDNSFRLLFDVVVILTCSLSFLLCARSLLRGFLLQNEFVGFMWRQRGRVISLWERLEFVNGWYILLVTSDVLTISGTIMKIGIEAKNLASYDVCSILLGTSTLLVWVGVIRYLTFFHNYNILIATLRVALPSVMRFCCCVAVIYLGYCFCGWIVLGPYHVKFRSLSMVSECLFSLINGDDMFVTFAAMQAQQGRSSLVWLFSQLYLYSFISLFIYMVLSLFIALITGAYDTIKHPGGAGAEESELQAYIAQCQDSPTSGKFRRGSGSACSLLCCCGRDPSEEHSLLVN", "assay": "qHTS for Inhibitors of the Human Mucolipin Transient Receptor Potential 1 (TRPML1);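 further: stimulus is agonist 54-4 at its EC80 concentration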", "details": "TRPML1-inducible cells, Ca2+ dye fluorescence, FDSS; hits give low values; inhibition of EC80 agonist-evoked calcium signal", "from_the_text": "Mutations of human Mucolipin transient receptor potential 1 (TRPML1) cause type IV mucolipidosis (ML4), a devastating neurodegenerative disease in young children. […] Currently, there is no treatment for ML4. […] Under physiological conditions, TRPMLs regulate membrane trafficking by transducing information about PI(3,5)P2 levels into changes in juxtaorganellar Ca2+, thereby triggering membrane fusion/fission events in the late endocytic pathways (endolysosomal trafficking). In addition, TRPML1 mediates release of Fe2+ from late endosomes and lysosomes, which is essential for cellular iron metabolism. Thus, impaired ion (Ca2+ and Fe2+) homeostasis underlies lysosomal dysfunction and ML4 phenotypes. In ML4 cells, the problem is twofold. First, defective Ca2+-dependent membrane trafficking due to TRPML1-deficiency causes accumulation of lipids and other bio-materials in the lysosome. The second strike comes from the lysosomal iron overload (due to impairment of TRPML1's Fe2+ conductivity), which converts the accumulated materials into the nondegradable (resistant to lysosomal degradation) lipofuscin (also called aging pigment) in the lysosome. Lipofuscin accumulation dramatically compromises the functions of lysosomes.\nNiemann-Pick type C (NPC) disease is another lysosome storage disease (LSD) with severe neurodegeneration during the childhood. Currently, there is no cure for NPC. […] Thus, TRPML1 is likely to be an essential regulator of lysosome ion homeostasis. We specifically hypothesize that stimulating TRPML1's Fe2+/Ca2+ channel activity in the lysosome using synthetic agonists can alleviate neurodegeneration associated with ML4 or NPC.\nTo this end, a high throughput screen was developed in a miniaturized format to screen against the Molecular Libraries Small Molecule Repository (MLSMR) to find small molecules that act either as inhibitors or agonist against the TRPML1 channel.\nNIH Chemical Genomics Center [NCGC]\nNIH Molecular Libraries Probe Centers Network [MLPCN]\nAssay Submitter (PI): Haoxing Xu, University of Michigan Ann Arbor\nTRPML1-DL cells are dissociated from flasks, counted and, brought up to a density of 500,000 cells per mL of media containing a 1X Tet inducer. Using a Multidrop Combi, 3 uL of this cell solution is dispensed to each well of a 1536 TC treated, black, clear bottom hi base plate for a final cell density of 1,500 cells per well. The assay plates are incubated overnight (approximately 16 hours) at 37 degrees C and 5% CO2. Using a Multidrop Combi, 2 uL of ABD Ca8 no wash dye plus quencher is added to each well. The assay plates incubate at room temperature in the dark for 45-90 minutes. The assay plate is read on the FDSS using the following protocol: 10 second baseline read, 23 nL of compounds and controls are added using 1536 pintool, agonist read for 110 seconds, 1 uL EC80 addition (4 uM final 54-4 diluted in media), antagonist read for 110 seconds.", "units": {"activity change, negative = inhibition": "%"}, "values": [{"compound": "Cn1c(=O)c(=O)n(C)c2cc(NC(=O)c3ccccc3Br)ccc21", "activity change, negative = inhibition": 18.3}, {"compound": "CCc1nn(CC(=O)N2CCN(c3cccc(C(F)(F)F)c3)CC2)c(=O)c2cc3occc3n12", "activity change, negative = inhibition": 2.52}, {"compound": "COc1ccc(CN2CCC(=O)c3ccccc3S2(=O)=O)cc1", "activity change, negative = inhibition": -9.22}, {"compound": "C=C1CCN(Cc2ccc(OC)cc2)S(=O)(=O)c2ccccc21", "activity change, negative = inhibition": 57}, {"compound": "Cc1ccc(OCC(=O)Nc2ccc(OCc3cc(=O)n4c(C)csc4n3)cc2)cc1C", "activity change, negative = inhibition": 21.1}, {"compound": "Cn1nnc2c(N3CCN(c4ccccc4)CC3)ncnc21", "activity change, negative = inhibition": -12.6}, {"compound": "COc1cc(OC)c2c(C)cc(=O)oc2c1C(CCN1CCCCC1)c1ccc(N(C)C)cc1", "note": "(centres undefined)", "activity change, negative = inhibition": -6.66}, {"compound": "COc1cccc(CNC(=O)c2ccc3c(c2)N(Cc2ccc(C(F)(F)F)cc2)C(=O)c2ccccc2S3)c1OC", "activity change, negative = inhibition": 37.3}, {"compound": "CCOC(=O)c1ccc(-c2ccc(/C=C(\\C#N)C(=O)Nc3ccc(OCC)cc3)o2)cc1", "activity change, negative = inhibition": 10.3}, {"compound": "Cc1c(NC(=O)C(C)(C)C)cccc1-c1nc2ccccc2s1", "activity change, negative = inhibition": -0.118}, {"compound": "COc1ccc(C2CC(=O)N(Cc3ccccc3C)c3c2c(C)nn3-c2nc(C)cc(C)n2)c(OC)c1", "note": "(centres undefined)", "activity change, negative = inhibition": 35.7}, {"compound": "CCc1ccc(CNC(=O)c2ccc(CS(=O)c3ccc(Br)cc3)o2)cc1", "note": "(centres undefined)", "activity change, negative = inhibition": 34.7}, {"compound": "COC(=O)c1ccc(-c2nc3cc(NC(C)=O)ccc3o2)cc1", "activity change, negative = inhibition": 12.1}, {"compound": "COc1ccc(NC(=O)CSc2nnc(-c3nnn(-c4ccc(F)cc4)c3C)o2)cc1", "activity change, negative = inhibition": 30.2}, {"compound": "COc1cccc(Cn2c(SCc3ccc(C(=O)N4CCCCC4)cc3)nc3ccncc32)c1", "activity change, negative = inhibition": 17.2}, {"compound": "O=C(NCCS(=O)(=O)N1CCN(c2ccc(F)cc2)CC1)c1ccccc1Br", "activity change, negative = inhibition": -27.6}, {"compound": "CCCOc1ccc(C(=O)Nc2ccc3oc(-c4cccc(Cl)c4Cl)nc3c2)cc1", "activity change, negative = inhibition": -2.03}, {"compound": "CCC(=O)N1CCc2cc(Br)cc(S(=O)(=O)CCC(=O)N3CCN(c4ccc(F)cc4)CC3)c21", "activity change, negative = inhibition": -21.4}, {"compound": "Cc1cccc2c1-c1sc(C(=O)Nc3ccc(F)cc3F)cc1CO2", "activity change, negative = inhibition": 18.7}, {"compound": "O=C(COc1ccccc1)NCc1ccc2c(c1)CCN2C(=O)c1ccc(F)cc1", "activity change, negative = inhibition": 25.6}, {"compound": "O=C(Nc1cccc2cccnc12)C(F)(F)F", "activity change, negative = inhibition": -10.4}, {"compound": "COc1cc(OC)c2c(c1C(CCN1CCCCC1)c1ccc(N(C)C)cc1)OC(=O)CC2c1ccc(N(C)C)cc1", "note": "(centres undefined)", "activity change, negative = inhibition": -9.58}, {"compound": "CC(=O)Nc1ccc(NC(=O)C2CCCN(S(=O)(=O)c3ccc4c(c3)CCCC(=O)N4)C2)cc1", "note": "(centres undefined)", "activity change, negative = inhibition": -7.84}, {"compound": "COc1ccc(NC(=O)C2CCCN(S(=O)(=O)c3c(C)[nH]c(=O)[nH]c3=O)C2)c(OC)c1", "note": "(centres undefined)", "activity change, negative = inhibition": -13.7}, {"compound": "CC(=O)Nc1ccc(NC(=O)CCCc2nc(-c3ccc(C(C)(C)C)cc3)no2)cc1", "activity change, negative = inhibition": -23.6}, {"compound": "CC1CN(C(=O)N2CCC(C(=O)NCc3ccco3)CC2)c2cc(Cl)ccc2O1", "note": "(centres undefined)", "activity change, negative = inhibition": 31.2}, {"compound": "Cc1ccc2nc(CN3CCN(S(=O)(=O)c4ccc(C)c(C)c4)CC3)oc2c1", "activity change, negative = inhibition": -6.53}, {"compound": "CCC(=O)N1CCc2cc(Br)cc(S(=O)(=O)Nc3ccc(C)cc3C)c21", "activity change, negative = inhibition": 11.5}, {"compound": "COC(=O)c1ccc(NC(=O)c2cnn(-c3ccc(Cl)cc3)c2C2CCN(C(=O)OC(C)(C)C)CC2)cc1", "activity change, negative = inhibition": -3.85}, {"compound": "COc1ccc(C2/C=C\\CN(Cc3ccco3)C(C)C(=O)N2Cc2ccc(F)cc2)cc1", "note": "(centres undefined)", "activity change, negative = inhibition": 19.9}, {"compound": "Cc1ccc(Cn2cnc3c(cnn3C(C)(C)C)c2=O)c(F)c1", "activity change, negative = inhibition": 38.8}, {"compound": "C=C1CCN(C(CC(C)C)C(=O)NCc2cc(OC)c(OC)c(OC)c2)S(=O)(=O)c2ccccc21", "note": "(centres undefined)", "activity change, negative = inhibition": 6.7}, {"compound": "Cc1ccc2c(=O)c(C(=O)c3ccc(F)cc3)cn(CC(=O)NC3CCCCC3)c2n1", "activity change, negative = inhibition": -15.9}, {"compound": "COc1ccc(Br)cc1C1C2C=CCC(C)C2C(=O)N1Cc1ccccc1", "note": "(centres undefined)", "activity change, negative = inhibition": 20.3}]}]}
